Unmarked numbers belong to inactive results. A call without a number means that no potency is given here. Calls of active or inactive are those of the source. Calls come from the whole dose curve; as a rule, active = well fitted activation curve with a large enough effect in the repeat runs; inconclusive = weak or mixed curves; inactive = flat fitted curve, though single readings scatter.
Each compound was assayed against KiSS-1 receptor (Homo sapiens) (UniProt Q969F8) (assay: Human kisspeptin (KISS1R) small molecule agonists, calcium flux assay in KISS1R-HEK293 cells (AID 1920064)). Details: KISS1R-HEK293, calcium flux fluorescence, agonist; series mostly up to 76.8 µM.
KiSS-1 receptor (Homo sapiens), sequence (Q969F8 whole entry, looked up): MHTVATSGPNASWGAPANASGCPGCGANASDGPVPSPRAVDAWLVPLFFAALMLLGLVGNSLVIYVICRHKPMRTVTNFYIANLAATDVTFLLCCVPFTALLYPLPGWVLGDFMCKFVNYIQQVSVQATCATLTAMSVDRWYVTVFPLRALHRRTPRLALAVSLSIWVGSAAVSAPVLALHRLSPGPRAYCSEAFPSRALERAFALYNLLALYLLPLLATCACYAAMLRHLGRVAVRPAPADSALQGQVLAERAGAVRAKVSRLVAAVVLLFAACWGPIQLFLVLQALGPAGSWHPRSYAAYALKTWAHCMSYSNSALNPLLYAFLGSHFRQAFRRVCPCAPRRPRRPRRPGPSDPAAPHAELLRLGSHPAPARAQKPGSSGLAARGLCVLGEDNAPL
Description: National Center for Advancing Translational Sciences [NCATS]
Division of Preclinical Innovation [DPI]
U.S. Environmental Protection Agency [EPA]
National Institutes of Environmental Health Sciences [NIEHS]
National Toxicology Program [NTP]
U.S. Food and Drug Administration [FDA]
Kisspeptin and its receptor KISS1R play key roles in mammalian reproduction due to their involvement in the onset of puberty and control of the hypothalamic-pituitary-gonadal axis such as regulates GnRH release from the hypothalamus. The kisspeptin/KISS1R system also plays a direct role in peripheral organs (including the ovary, testis, uterus, and placenta) and is implicated in reproductive diseases such as miscarriage and polycystic ovary syndrome (PCOS). Abnormal KISS1R activity is associated with abnormal puberty, infertility, endometriosis, and hormone-dependent tumors. The KISS1 receptor (KISS1R, also called GPR54), a G-protein-coupled receptor (GPCR), acts (through phospholipase C) to increase intracellular inositol trisphosphate and then release intracellular calcium stores. Cell-based KISS1R-HEK293 assay is using HEK293 cells that have been genetically engineered to express the human KISS1R, which activity can be measured by calcium signaling. A compound/drug can activate (agonist) KISS1R that can be monitored by levels of intracellular calcium.
KISS1R-HEK293 cells developed by Codex Corp contain human KISS1R gene, which was stably integrated into HEK 293 cells. The compound activation can be detected by fluorescence intensity via calcium flux assay. This cell line has been used to screen the Tox21 10K compound library to identify agonists of KISS1R.
KISS1R-Hek293 cells were dispensed at 1500 cells/4uL/well in 1536-well black wall/clear bottom plates using a multidrop dispenser. After the assay plates were incubated at a 37 C/5% CO2 incubator for 18 hours, 4 microL of Calcium Dye Solution was added to each well. The plates were incubated at 37 C for 1 hour. And then 23 nL of compounds dissolved in DMSO, positive controls, or DMSO only was transferred to the assay plate by a pin tool station. The fluorescence intensity in the plates was measured using FDSS 7000EX kinetic plate reader with a filter set of Ex/Em=480/540 for 3 min at 1 sec intervals. Each test compound was measured at 15 concentrations and in triplicates.
With `COc1ccc(CN2CCNCC2)c(OC)c1OC` the Potency was “inactive”. For `O=c1oc2ccccc2c(O)c1C1CCCc2ccccc21` (stereo not given), the Potency was “inactive”. In the case of `O=C1NCN(c2ccccc2)C12CCN(CC1COc3ccccc3O1)CC2` (stereo not given), the Potency is reported as “inactive”. With `CC(O)C(=O)[O][Hg][c]1ccccc1` (stereo not given) the Potency was “inactive”. In the case of `CCCN(CCC)CCc1c[nH]c2ccccc12`, the Potency is reported as “inactive”. `CCOP(=S)(OCC)SCS(=O)(=O)CC` was tested, and the Potency was “inactive”. In the case of `COC(=O)C(C)Oc1ccc(Oc2ccc(Cl)cc2Cl)cc1` (stereo not given), the Potency is reported as “inactive”. `CCC(Cl)CCl` (stereo not given) was tested, and the Potency was “inactive”. `C[CH2][Hg][N]1C(=O)C2C(C1=O)C1(Cl)C(Cl)=C(Cl)C2(Cl)C1(Cl)Cl` (stereo not given) was tested, and the activation was 13.3% [at 15.8 µM]. `O=S(=O)(Cl)c1ccccc1` was tested, and the Potency was “inactive”. `O=C1C(I)=CC(=C(c2cc(I)c(O)c(I)c2)c2ccccc2C(=O)O)C=C1I` was tested, and the Potency was “inactive”. For `CCC/C(=N\OCC)C1=C(O)CC(CC(C)SCC)CC1=O` (stereo not given), the Potency was “inactive”. With `Clc1cc(C(Cl)(Cl)Cl)cnc1Cl` the Potency was “inactive”. With `CSCCCN=C=S` the Potency was “inactive”. For `c1ccc2c(c1)CCNC2`, the Potency was “inactive”. `Cc1cccc(Cc2cnc[nH]2)c1C` was tested, and the Potency was “inactive”. For `ClCCCCl`, the Potency was “inactive”. `CCCCOC(C)=O` was tested, and the Potency was “inactive”. In the case of `BrCC1CO1` (stereo not given), the Potency is reported as “inactive”. In the case of `CCOc1ccc(C(C)(C)COCc2cccc(Oc3ccccc3)c2)cc1`, the Potency is reported as “inactive”. In the case of `O=[N+]([O-])c1ccc(O)c([N+](=O)[O-])c1`, the Potency is reported as “inactive”. With `CC(C)N(CCC(C(N)=O)(c1ccccc1)c1ccccn1)C(C)C` (stereo not given) the Potency was “inactive”. `CCCSP(=S)(OCC)Oc1ccc(Cl)cc1Cl` (stereo not given) was tested, and the Potency was “inactive”. `Cc1cccc(OP(=O)(Oc2cccc(C)c2)Oc2cccc(C)c2)c1` was tested, and the Potency was “inactive”. With `CC1(C)C(C(=O)OC(C#N)c2cccc(Oc3ccccc3)c2)C1(C)C` (stereo not given) the Potency was “inactive”. `O=c1[nH]c2cc(Cl)ccc2n1C1CCNCC1` was tested, and the Potency was “inactive”. In the case of `O=C(CBr)OCc1ccccc1`, the Potency is reported as “inactive”. In the case of `CCCOC(=O)Cc1ccc(OCC(=O)N(CC)CC)c(OC)c1`, the Potency is reported as “inactive”. In the case of `CC(=O)Nc1ccc2c(c1)Cc1ccccc1-2`, the Potency is reported as “inactive”. With `COC(=O)C(C)N(C(=O)c1ccco1)c1c(C)cccc1C` (stereo not given) the Potency was “inactive”. For `CS(=O)(=O)c1ccc(C(=O)C2C(=O)CCCC2=O)c([N+](=O)[O-])c1`, the Potency was “inactive”. With `CCOP(=S)(NC(C)C)Oc1ccccc1C(=O)OC(C)C` (stereo not given) the Potency was “inactive”. `CC1N=C(N)OC1c1ccccc1` (stereo not given) was tested, and the Potency was “inactive”. In the case of `N#CC(O)c1ccccc1` (stereo not given), the Potency is reported as “inactive”. With `C[C@H](N)[C@H](O)c1ccc(O)c(O)c1` the Potency was “inactive”. For `COP(=O)(OC)SCn1c(=O)oc2cc(Cl)cnc21`, the Potency was “inactive”. With `CC(=O)[O-].CC(=O)[O-].CC(=O)[O-].[Cr+3]` the Potency was “inactive”. In the case of `c1cc2ccc3cccc4ccc(c1)c2c34`, the Potency is reported as “inactive”. In the case of `C#C[C@]1(O)CC[C@H]2[C@@H]3CCC4=CC(=O)CCC4=C3C=C[C@@]21CC`, the Potency is reported as “inactive”. For `COC(=O)c1cc(Oc2ccc(Cl)cc2Cl)ccc1[N+](=O)[O-]`, the Potency was “inactive”.
